These results are taken from PubChem BioAssay.

Each structure is given as a SMILES string. Active and inactive are the calls of the source.

The test system of assay [1] is Plasmodium falciparum Sir2 (PF13_0152, Sir2A). Put plainly: pfSir2 binders on small-molecule microarrays, primary screen, biochemical, small-molecule microarray, 635 nm fluorescence (AID 1098).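 Also: score merges spot fluorescence intensity with its signal-to-noise ratio.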 The conditions noted are these: small-molecule microarray binding, fluorescence 635 nm; higher = more signal.
A short description of assay [2]: small-molecule microarray binders of probe aDKK1, primary screen, biochemical, biotinylated probe, 635/667 nm fluorescence (AID 1099).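 Also: score merges 667nm spot fluorescence with signal to noise across triplicate slides.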 Particulars: higher = more signal.
Assay [3] is described as follows: small-molecule microarray binders of probe aCHRDL2, primary screen, biochemical, biotinylated probe, 635/667 nm fluorescence (AID 1100). The conditions noted are these: higher = more signal.
The nature of assay [4]: splicing luciferase reporter signal modulators, primary screen, spliceosome inhibition project, cell-based, HEK293, splice +/- reporter (AID 1101).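 Also: HEK293 cells carrying a splicing-competent luciferase reporter gene; test concentration not given here.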 Particulars: luminescence, 24 h, higher = more signal, called active from +8 up or from −8 down. A general note: In a reporter assay the amount or activity of a reporter protein is the signal.
Assay [5] addresses Fibroblast growth factor 10 (Homo sapiens) (UniProt O15520). In words: FGF10 binders on small-molecule microarrays, primary screen, biochemical, small-molecule microarray, 635 nm fluorescence (AID 1102). Particulars: FGF10 binding, fluorescence 635 nm, higher = more signal.
Assay [6] relates to glycogen synthase kinase-3 (GSK3A per assay name; protocol says GSK3B). In words: GSK3 binders on small-molecule microarrays, primary screen, biochemical, small-molecule microarray, 635 nm fluorescence, GSK3A (AID 1103). Also: the record names both GSK3A and GSK3B. Particulars: small-molecule microarray binding, fluorescence 635 nm; higher = more signal.
Assay [7] has as its target Epidermal growth factor receptor (Homo sapiens) (UniProt P00533). Put plainly: EGFR binders on small-molecule microarrays, primary screen, biochemical, small-molecule microarray, 635 nm fluorescence (AID 1104).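 Also: score merges 667 nm emission intensity with spot signal to noise over triplicate slides.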 The conditions noted are these: EGFR binding, higher = more signal.
The target in assay [8] is Follistatin-related protein 3 (Homo sapiens) (UniProt O95633). In words: FSTL3 binders on small-molecule microarrays, primary screen, biochemical, small-molecule microarray, 635 nm fluorescence (AID 1105).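 Also: score merges emission near 667 nm and signal to noise per printed spot across three slides.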 The conditions noted are these: FSTL3 binding, higher = more signal.
Assay [9] concerns the target Dickkopf-related protein 1 (Homo sapiens) (UniProt O94907). In words: DKK1 binders on small-molecule microarrays, primary screen, biochemical, small-molecule microarray, 635 nm fluorescence scan (AID 1106).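 Also: score merges emission near 667 nm with signal to noise over three replicate slides.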 The conditions noted are these: DKK1 binding, higher = more signal.
Assay [10] relates to Inhibin beta A chain (activin A). In words: INHBA (activin A) binders on microarrays, primary screen, biochemical, small-molecule microarray, 635 nm fluorescence scan (AID 1107).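 Also: mouse activin A protein probed at 4.33 µg/mL on printed slides; score merges bound-protein fluorescence near 667 nm with spot signal-to-noise.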 The conditions noted are these: small-molecule microarray binding, higher = more signal.
For assay [11], the system named is Human papillomavirus type 1a protein E7 (residues 44-93). Put plainly: HPV1a E7 fragment binders on microarrays, primary screen, biochemical, small-molecule microarray, residues 44-93, 635 nm fluorescence (AID 1108).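 Also: E7 fragment applied at 1 µg/mL in TBST for 1 h at 4 C; score combines spot fluorescence with its signal to noise ratio.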 The conditions noted are these: small-molecule microarray binding, fluorescence 635 nm; higher = more signal.
Assay [12] can be described thus: modulators of HCV replicon luciferase signal, primary screen, HCV replication inhibitor project, Huh7 cells, luciferase reporter (AID 1109).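 Also: huh7 hepatoma cells harbouring a luciferase neomycin HCV replicon reporter; luciferase luminescence as measure of HCV replicon replication; test concentration not given here.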 Particulars: 48 h, higher = more signal.
Assay [13] has as its target Left-right determination factor 2 (Homo sapiens) (UniProt O00292). Put plainly: LEFTY2 binders on small-molecule microarrays, primary screen, biochemical, small-molecule microarray, 635 nm fluorescence scan (AID 1110). Particulars: LEFTY2 binding, higher = more signal.
Assay [14] deals with Calmodulin-1 (Homo sapiens) (UniProt P0DP23). Put plainly: CALM1 binders on microarrays, EGTA buffer, profiling panel, biochemical, small-molecule microarray, Cy5-labelled CALM1 (AID 1111).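 Also: labelled calmodulin applied in Tris saline Tween buffer holding calcium plus EGTA and DTT.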 Particulars: Cy5-CALM1 binding fluorescence, higher = more signal.
Assay [15] has the same target. Put plainly: calcium-bound CALM1 binders on microarrays, profiling panel, artefact control for SMM control-protein annotation, biochemical, small-molecule microarray, Cy5-labelled CALM1, plus calcium (AID 1112).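 Also: score merges spot fluorescence with signal to noise from triplicate slides.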 Particulars: Cy5-CALM1 binding fluorescence, higher = more signal.
The nature of assay [16]: small-molecule microarray binders of probe aWnt5a, primary screen, biochemical, biotinylated probe, 635/667 nm fluorescence (AID 1113).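 Also: score merges 667 nm fluorescence intensity with signal-to-noise per printed feature.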 The conditions noted are these: higher = more signal.
Assay [17] can be described thus: small-molecule microarray binders of probe aShh, primary screen, biochemical, biotinylated probe, 635/667 nm fluorescence (AID 1114).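 Also: probe is biotin-labelled aShh protein from a stem cell growth factor screen; measures binding of labelled protein to compounds printed on the slide; score merges feature fluorescence at 667 nm with signal-to-noise.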 The conditions noted are these: higher = more signal.
Assay [18] in a line: small-molecule microarray binders of probe aNog, primary screen, biochemical, biotinylated probe, 635/667 nm fluorescence (AID 1115).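 Also: probe is biotinylated aNog protein used at 0.15 µg/mL for 1 h at 4 C; z-score combines 667 nm fluorescence of each spot with its signal to noise.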 The conditions noted are these: higher = more signal.
Assay [19] addresses Torsin-1A-interacting protein 1 (Homo sapiens) (UniProt Q5JTV8). Put plainly: LAP1 binders from COS7 cell lysate, primary screen, small-molecule microarray, 635/667 nm fluorescence (AID 1116). Particulars: COS7-hLAP1 lysate binding, 635 nm fluorescence, higher = more signal.
Assay [20] concerns the target Alpha-bungarotoxin (Bungarus multicinctus) (UniProt P60615). Put plainly: alpha-bungarotoxin binders on microarray, profiling panel, artefact control for SMM control protein annotation, biochemical, small-molecule microarray, Alexa647 label, 635/667 nm fluorescence (AID 1117). Particulars: alpha-BTX-A647 binding fluorescence, higher = more signal.

Sequence of Fibroblast growth factor 10 (Homo sapiens) (O15520 whole entry, looked up): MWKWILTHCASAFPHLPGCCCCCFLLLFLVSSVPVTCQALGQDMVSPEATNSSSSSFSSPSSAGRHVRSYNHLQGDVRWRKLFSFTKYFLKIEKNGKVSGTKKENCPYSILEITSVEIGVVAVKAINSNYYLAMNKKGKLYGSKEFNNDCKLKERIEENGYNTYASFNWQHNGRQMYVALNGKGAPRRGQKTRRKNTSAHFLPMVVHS
Sequence of Alpha-bungarotoxin (Bungarus multicinctus) (P60615 whole entry, looked up): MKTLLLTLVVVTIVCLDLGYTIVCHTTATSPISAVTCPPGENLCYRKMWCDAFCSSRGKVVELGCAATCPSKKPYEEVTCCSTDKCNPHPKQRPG
Sequence of Dickkopf-related protein 1 (Homo sapiens) (O94907 whole entry, looked up): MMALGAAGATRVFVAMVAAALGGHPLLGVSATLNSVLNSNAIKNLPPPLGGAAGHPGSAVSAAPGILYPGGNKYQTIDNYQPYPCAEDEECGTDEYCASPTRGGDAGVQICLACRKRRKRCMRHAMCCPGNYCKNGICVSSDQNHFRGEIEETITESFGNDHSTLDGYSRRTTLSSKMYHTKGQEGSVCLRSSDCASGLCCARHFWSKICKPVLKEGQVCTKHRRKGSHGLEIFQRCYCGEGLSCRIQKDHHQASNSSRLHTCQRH
Sequence of Left-right determination factor 2 (Homo sapiens) (O00292 whole entry, looked up): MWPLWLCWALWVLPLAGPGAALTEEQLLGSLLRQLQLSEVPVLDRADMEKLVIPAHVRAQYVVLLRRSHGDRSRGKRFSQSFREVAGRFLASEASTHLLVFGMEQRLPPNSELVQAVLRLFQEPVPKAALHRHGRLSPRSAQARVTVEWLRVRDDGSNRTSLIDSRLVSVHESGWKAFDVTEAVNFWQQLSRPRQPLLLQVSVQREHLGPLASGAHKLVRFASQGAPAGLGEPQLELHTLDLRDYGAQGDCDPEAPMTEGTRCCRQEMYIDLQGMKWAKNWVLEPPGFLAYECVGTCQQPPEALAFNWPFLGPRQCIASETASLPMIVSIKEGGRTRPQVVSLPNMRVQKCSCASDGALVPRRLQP
Sequence of Follistatin-related protein 3 (Homo sapiens) (O95633 whole entry, looked up): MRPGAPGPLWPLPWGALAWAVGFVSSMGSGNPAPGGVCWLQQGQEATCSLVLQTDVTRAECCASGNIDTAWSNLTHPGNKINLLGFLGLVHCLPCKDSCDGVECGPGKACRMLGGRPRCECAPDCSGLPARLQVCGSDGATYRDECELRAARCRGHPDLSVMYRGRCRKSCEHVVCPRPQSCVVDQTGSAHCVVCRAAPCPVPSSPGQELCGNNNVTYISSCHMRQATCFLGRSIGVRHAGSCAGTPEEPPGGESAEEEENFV
Sequence of Epidermal growth factor receptor (Homo sapiens) (P00533 whole entry, looked up): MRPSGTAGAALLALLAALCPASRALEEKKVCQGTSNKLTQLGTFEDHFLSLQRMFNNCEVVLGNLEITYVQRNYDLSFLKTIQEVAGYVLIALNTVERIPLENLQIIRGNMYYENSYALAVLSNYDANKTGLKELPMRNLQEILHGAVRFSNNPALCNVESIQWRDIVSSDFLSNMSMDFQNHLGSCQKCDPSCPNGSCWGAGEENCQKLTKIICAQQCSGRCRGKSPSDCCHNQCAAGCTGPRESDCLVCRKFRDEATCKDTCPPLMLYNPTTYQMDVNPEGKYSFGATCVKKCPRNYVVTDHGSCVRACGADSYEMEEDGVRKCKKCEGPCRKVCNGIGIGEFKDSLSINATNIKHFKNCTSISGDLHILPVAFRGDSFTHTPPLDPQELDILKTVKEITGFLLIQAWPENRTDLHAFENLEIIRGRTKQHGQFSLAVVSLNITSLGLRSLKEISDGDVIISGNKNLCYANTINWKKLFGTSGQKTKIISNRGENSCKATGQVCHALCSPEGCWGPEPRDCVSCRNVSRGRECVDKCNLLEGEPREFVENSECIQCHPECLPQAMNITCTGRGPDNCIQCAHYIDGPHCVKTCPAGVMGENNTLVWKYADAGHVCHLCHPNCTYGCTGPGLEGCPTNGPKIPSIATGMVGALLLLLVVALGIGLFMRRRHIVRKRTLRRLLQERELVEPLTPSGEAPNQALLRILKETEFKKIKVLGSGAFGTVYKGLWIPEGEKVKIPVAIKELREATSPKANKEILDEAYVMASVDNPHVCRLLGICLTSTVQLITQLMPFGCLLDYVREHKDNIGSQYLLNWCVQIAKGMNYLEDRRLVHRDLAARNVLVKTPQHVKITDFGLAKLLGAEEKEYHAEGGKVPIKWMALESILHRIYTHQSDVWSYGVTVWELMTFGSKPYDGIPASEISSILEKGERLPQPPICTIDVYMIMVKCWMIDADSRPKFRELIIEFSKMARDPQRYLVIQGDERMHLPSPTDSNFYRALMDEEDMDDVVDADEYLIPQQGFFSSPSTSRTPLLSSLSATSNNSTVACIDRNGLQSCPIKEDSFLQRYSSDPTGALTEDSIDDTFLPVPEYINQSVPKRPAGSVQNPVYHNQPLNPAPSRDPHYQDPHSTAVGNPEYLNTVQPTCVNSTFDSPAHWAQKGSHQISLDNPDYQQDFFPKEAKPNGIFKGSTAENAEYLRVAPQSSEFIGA
Sequence of Torsin-1A-interacting protein 1 (Homo sapiens) (Q5JTV8 whole entry, looked up): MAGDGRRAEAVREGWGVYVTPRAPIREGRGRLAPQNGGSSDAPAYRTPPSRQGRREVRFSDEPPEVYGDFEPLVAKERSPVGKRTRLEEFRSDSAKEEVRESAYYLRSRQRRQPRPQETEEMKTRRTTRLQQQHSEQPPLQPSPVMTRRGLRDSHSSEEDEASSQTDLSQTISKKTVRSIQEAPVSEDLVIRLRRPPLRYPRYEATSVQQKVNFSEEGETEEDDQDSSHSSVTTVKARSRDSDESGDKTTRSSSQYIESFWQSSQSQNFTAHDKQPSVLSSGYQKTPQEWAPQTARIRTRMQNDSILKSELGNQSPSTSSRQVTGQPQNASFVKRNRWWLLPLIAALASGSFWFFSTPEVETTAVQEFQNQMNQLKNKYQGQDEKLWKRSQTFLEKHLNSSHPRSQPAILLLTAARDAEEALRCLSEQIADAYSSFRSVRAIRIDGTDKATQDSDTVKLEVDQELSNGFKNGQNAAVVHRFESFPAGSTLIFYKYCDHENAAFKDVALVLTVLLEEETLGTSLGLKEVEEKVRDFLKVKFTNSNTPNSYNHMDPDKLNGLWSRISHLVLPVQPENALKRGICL

As for `COCCOC(=O)N1C(=O)[C@@]2(c3cc(C#CCCO)ccc31)[C@H](C(=O)NC[C@H](O)c1ccccc1)[C@H]1C(=O)O[C@H](c3ccccc3)[C@H](c3ccccc3)N1[C@@H]2c1ccc(O)cc1`, the composite z-score in assay [1] is 0.0479; in assay [2], -0.194; in assay [3], 0.146; in assay [5], 0.518; in [6] it was -0.417; in [7], -0.243. Moreover, the composite z-score in assay [8] is 0.599; in [9], 0.165; in assay [10] it was -0.0769; in [11], 0.727; in assay [13], -0.186; in assay [14], 0.302. For the same compound, the composite z-score was 0.262 in assay [15]; -0.0519 in assay [16]; -0.416 in [17]; -0.0784 in [18]; 1.11 in assay [19]; 0.476 in assay [20]. Moreover, the z-score is -0.267 (inactive) in [4] and -0.485 in assay [12].

On to `C=CCN1C(=O)[C@]2(O[C@H](CCO)[C@@H]([Si](C)(C)c3ccc(OC)cc3)[C@@H]2C)c2cc(NC(=O)[C@H](C)O)ccc21`, for which the composite z-score is 1.45 in assay [1]; -0.191 in assay [2]; -0.159 in assay [3]; 1.27 in [5]; 0.984 in [6]; -0.191 in assay [7]. Moreover, the composite z-score worked out at 0.267 in assay [8]; 0.0607 in assay [9]; 0.197 in [10]; 0.942 in [11]; 0.0707 in assay [13]; 0.737 in assay [14]. Further, the composite z-score in [15] was -0.217; in [16], -0.0799; in assay [17], 0.13; in assay [18], -0.204; in [19], 0.925; in assay [20] it was 0.69. For the same compound, the values for the z-score in [4] and in [12] were -1.26 (inactive) and -4.97, respectively.

Take `C=CC(=C)C1=CCO[C@@H]1[C@H]1CCCN1S(=O)(=O)c1ccccc1[N+](=O)[O-]`: the composite z-score in [1] is 0.487; in assay [2] it was -0.268; in assay [3], -0.268; in [5] it was 0.925; in [6] it was 0.168; in assay [7] it was 0.578. Moreover, the composite z-score in assay [8] was 1.31; in assay [9], 0.797; in [10] it was 1.27; in [11], -0.0291; in assay [13], 0.867; in assay [14], 0.397. In addition, the composite z-score is -0.112 in assay [15]; -0.101 in assay [16]; -0.0626 in assay [17]; -0.175 in assay [18]; 0.169 in [19]; 0.537 in [20]. Also, the z-score was -0.626 (inactive) in assay [4] and -1.4 in assay [12].

Regarding `COC(=O)[C@@]1(Cc2ccccc2)[C@H]2c3cc(C(=O)N(C)C)n(Cc4c(-c5ccccc5)noc4C)c3C[C@H]2CN1C(=O)c1ccccc1`, the composite z-score in assay [1] was 0.609; in assay [2], 0.898; in [3] it was 1.18; in assay [5] it was 0.377; in [6], 0.638; in assay [7], 0.144. Further, the composite z-score was 0.0261 in assay [8]; -0.0672 in [9]; 1.22 in assay [10]; 1.15 in assay [11]; -0.51 in assay [13]; 1.16 in assay [14]. Also, the composite z-score in assay [15] came to 0.954; in assay [16] it was 0.204; in [17] it was 0.545; in assay [18], 1.85; in assay [19], 1.68; in assay [20] it was 1.56. The z-score in assay [4] was 0.762 (inactive); in [12], -0.535.

Turning to `COc1cccc(C(=O)O[C@H]2CC[C@]3(C)C4=C(CCC3C2(C)C)[C@]2(C)CC[C@H]([C@H](C)CCCC(C)C)[C@@]2(C)CC4)c1` (stereo not given in full), the composite z-score in assay [1] is 0.399; in assay [2] it was -0.056; in assay [3], -0.495; in assay [5], 0.647; in assay [6] it was 0.495; in assay [7], 0.527. The composite z-score in [8] was 0.459; in assay [9], 0.389; in assay [10] it was 0.468; in [11] it was -0.212; in [13] it was 0.359; in assay [14], -0.0348. Moreover, the composite z-score is -0.441 in [15]; -0.202 in assay [16]; -0.138 in assay [17]; -0.0689 in [18]; 0.105 in assay [19]; 0.3 in assay [20]. Also, the z-score in [4] was -1.23 (inactive); in assay [12], 0.004.

Regarding `CCCCCCCCCCC(O)C1C=CC2C(=O)N(Cc3ccccc3)C(=O)C2N1n1cnnc1` (stereo not given), the composite z-score in assay [1] is 0.724; in [2], 0.897; in assay [3], 0.739; in assay [5], -0.262; in [6], 0.08; in [7], -0.384. Also, the composite z-score in assay [8] is -0.351; in assay [9], -0.906; in assay [10], 1.23; in assay [11] it was 1.37; in assay [13], -0.62; in [14] it was 1.55. Moreover, the composite z-score is 0.727 in assay [15]; 0.147 in assay [16]; 0.251 in assay [17]; 0.62 in assay [18]; 0.36 in [19]; 1.02 in assay [20]. Also, the figures for the z-score in [4] and in assay [12] were -0.47 (inactive) and -1.2, respectively.
